Pf growth 48h – Primary qHTS for delayed death inhibitors of the malarial parasite plastid, 48 hour incubation; P. falciparum luciferase growth in erythrocytes, 48 h; Potency, µM (series often up to 28.7 µM), actives largely listed as inhibitors; 310,000 tested, 5.9% active
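Luminescence readout; reporter = integrated firefly luciferase in P. falciparum. RBC culture at 2% hematocrit, 0.1% parasitemia final, 37 C/5% CO2; decreased signal taken as growth inhibition.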
NS1 function inh – qHTS Assay for Inhibitors of Influenza NS1 Protein Function; 270,000 tested, 0.4% active; Potency, µM (highest dose often 46.1 µM); calls by dose curve; further: actives are rising curves; nearly all actives have a fitted effect of over 50% in size
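S. cerevisiae expressing influenza A NS1, grown in glucose, washed, then diluted 1:100 into pH 6.0 -URA galactose medium with 23 nl compound. Growth recovery read as OD600; NS1-free strain serves as control.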
Cycloheximide cs – Cycloheximide Counterscreen for Small Molecule Inhibitors of Shiga Toxin; cell reporter, cycloheximide protein synthesis inhibition counterscreen; max response, %; 300,000 tested, 12% active; in the data active means max response mostly above about 13%, no sharp cut-off; inactive means mostly below about 14%; further: read at 38.3 µM for the half of the compounds with a filed dose
Shiga inhibitor – A qHTS for Small Molecule Inhibitors of Shiga Toxin. Vero cells, Shiga toxin protein synthesis inhibition reporter. inhibition, % at 38.7 µM. 290,000 tested, 9.2% active; in the data active means inhibition mostly above about 28%, no sharp cut-off; inactive means mostly below about 43%
Pf growth 96h – Primary qHTS for delayed death inhibitors of the malarial parasite plastid, 96 hour incubation; P. falciparum luciferase reporter growth, 96 h; Potency, µM (highest dose often 28.7 µM), hits mostly inhibitors; 320,000 tested, 6.9% active; AID 504834, 2011
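Infected RBCs, 2% Hct / 0.05% parasitemia final; luciferase-reporter P. falciparum; cpd 96 h, 37 C, 5% CO2; luciferase detection reagent; luminescence.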
Flu NS1 inh – Assay for Inhibitors of Influenza NS1 Protein Function: Hit Validation | 1,400 tested, under 10 active | shares compounds with NS1 function inh | AID 492980, 2010 | influenza NS1 function cell assay, 15-point titration | activity change, negative = inhibition, % at 32.9 µM; calls by dose curve
PR8 titer – Assay for Inhibitors of Influenza NS1 Protein Function: Influenza virus replication assay in MDCK cells infected with virus A/PR/8/34; MDCK infected influenza A/PR/8/34, virus titer TCID50; hits give low values; AID 504647, 2011; shares compounds with NS1 function inh; 95 tested, 30% active; virus titer (log TCID50), log10 TCID50 at 5 µM; call rule not given here
Of the large screens only hits and unclear results are named; the others gave an inactive call (follow-up assays come after a bar, where shown). Hits are enriched below; roughly 21% of the tested compounds scored in any of these assays. Unless noted, the call rests on the fitted dose curve; in most records, active means well fitted inhibition curve with a large enough effect; inconclusive means small, poorly fitted or top-dose-only effect, or another doubt; inactive means no such curve, though single readings can be large or run the other way.

Cc1cc(Nc2ccc(F)cc2F)n2nc(C)nc2n1	NS1 function inh 13µM | Flu NS1 inh inactive
COC(=O)c1cccc(C23CC4(C2)[C@H](CN(Cc2cccnc2)[C@@H]4c2ccccc2)C3c2ccc(C(F)(F)F)cc2)c1 (some centres not stated)	Pf growth 48h 2.3µM, NS1 function inh 8.9µM, Pf growth 96h inconclusive | Flu NS1 inh inactive
O=C(O)Cc1nc(-c2cccnc2)sc1-c1ccc(Br)cc1	Pf growth 48h inconclusive, Pf growth 96h inconclusive
Cc1ccc(CCN2C(=O)c3ccccc3C2C(=O)NCc2cccnc2)cc1 (configuration not stated)	none (no result: NS1 function inh)
CC1CC2(C)Oc3ccccc3C3OCC1(CO)C(C)C32 (configuration not stated)	NS1 function inh inconclusive (no result: Pf growth 96h) | Flu NS1 inh inactive
CCCn1c(=O)c(Cc2ccccc2)c(O)c2ccccc21	NS1 function inh inconclusive | Flu NS1 inh inactive
O=C(NCCCO)c1ccc(CSc2nc3ccccc3c(=O)[nH]2)cc1	none
CC(=O)c1cccc(CN2CCCC(C(=O)c3ccc4c(c3)OCO4)C2)c1 (configuration not stated)	Pf growth 48h inconclusive, Pf growth 96h inconclusive
C=CCn1c(SCC2=C(C(=O)OCC)C(C)NC(=O)N2)nnc1C1CCCCC1 (configuration not stated)	Pf growth 48h 12µM, NS1 function inh 11µM | Flu NS1 inh inactive | PR8 titer inactive
CCc1ccccc1NC(=O)COC(=O)C1C2CC3OC(=O)C1C3C2 (configuration not stated)	none
CCOC(=O)CN1CC23C=CC(O2)C(C(=O)Nc2ccc(OC)cc2OC)C3C1=O (configuration not stated)	NS1 function inh 3.2µM, Pf growth 96h inconclusive | Flu NS1 inh inactive
Cc1ccc(-c2ccc(/C=N/NC(=O)Cc3nnc(N)s3)o2)cc1Cl	NS1 function inh inconclusive | Flu NS1 inh inactive
Cc1ccc(-n2nc3c(c2NC(=O)/C=C\c2ccc4c(c2)OCO4)CSC3)cc1	NS1 function inh 16µM, Pf growth 96h 13µM | Flu NS1 inh inactive
Cc1cc(C(=O)Cn2nnc(-c3ccc(Cl)cc3)n2)c(C)n1CC1CCCO1 (configuration not stated)	NS1 function inh 7.9µM, Cycloheximide cs 17 | Flu NS1 inh inactive
Oc1ccc(C(c2nnnn2C2CCCC2)N2CCc3ccccc3C2)cc1 (configuration not stated)	Pf growth 48h inconclusive (no result: Pf growth 96h)
Cc1ccc(S(=O)(=O)c2c(C(=O)c3ccccc3)cnc3cc4c(cc23)OCCO4)cc1	Pf growth 48h inconclusive, NS1 function inh 16µM, Pf growth 96h inconclusive | Flu NS1 inh inactive
COc1ccc(Nc2nc(N)nc(CN(C)C3CCCCC3)n2)cc1	Pf growth 48h inconclusive, Pf growth 96h inconclusive
O=C(NC1CCCc2ccccc21)c1cc(Cl)ccn1 (configuration not stated)	none
Cc1ccc(C)c(S(=O)(=O)Nc2ccccc2C(=O)Nc2ccc(S(=O)(=O)Nc3ncccn3)cc2)c1	Pf growth 48h inconclusive, NS1 function inh 11µM, Pf growth 96h inconclusive | Flu NS1 inh inactive
O=C(O)[C@H]1O[C@@H](Oc2ccc3ccc(=O)oc3c2)[C@H](O)[C@@H](O)[C@@H]1O	none (no result: Pf growth 48h, NS1 function inh, Pf growth 96h)
Cc1ccc(SCCN2CCN(CCc3ccccc3)CCC2=O)cc1	NS1 function inh inconclusive
COC(=O)Cc1[nH]nc2c1C(c1ccc(O)c(OC)c1)C(C#N)=C(N)O2 (configuration not stated)	NS1 function inh 10µM | Flu NS1 inh inconclusive
Cc1cc2nc(NCCCO)n(CC(=O)c3cc(C(C)(C)C)c(O)c(C(C)(C)C)c3)c2cc1C	Pf growth 48h inconclusive (no result: NS1 function inh, Cycloheximide cs, Shiga inhibitor)
Cc1cccc2cc(C#N)c(N3CCC(O)CC3)nc12	none (no result: NS1 function inh)
Cc1nn(Cc2ccccc2)c(Cl)c1C(=O)O	none (no result: NS1 function inh)
COC(=O)CN1CCC(=O)c2ccccc2S1(=O)=O	none (no result: Pf growth 48h, NS1 function inh, Pf growth 96h)
C[C@]12C=CC(=O)C=C1CCC1C2=CC[C@]2(C)[C@@H](C(=O)CN3CCN(c4cc(N5CCCC5)nc(N5CCCC5)n4)CC3)CC[C@@H]12 (some centres not stated)	NS1 function inh 35µM (no result: Pf growth 48h, Cycloheximide cs, Shiga inhibitor, Pf growth 96h) | Flu NS1 inh inconclusive
Cc1ccc(S(=O)(=O)C/N=C(/NC(=S)N(c2ccccc2)c2ccccc2)c2ccccc2)cc1	NS1 function inh 10µM, Cycloheximide cs 22, Shiga inhibitor 50, Pf growth 96h inconclusive (no result: Pf growth 48h) | Flu NS1 inh inconclusive
c1ccc(-n2cnc3cc(NCc4ccncc4)ccc32)cc1	Pf growth 48h inconclusive, NS1 function inh inconclusive, Cycloheximide cs 27, Shiga inhibitor 91, Pf growth 96h inconclusive | Flu NS1 inh inactive
Cc1ccccc1-c1nc(CS(=O)CC(=O)N2CCC3(CC2)OCCO3)c(C)o1 (configuration not stated)	Pf growth 48h inconclusive, NS1 function inh 1.1µM | Flu NS1 inh inactive | PR8 titer inactive
CC(C)c1ccccc1-n1c(SCC(=O)N2CCc3ccccc3C2)nc2ccccc2c1=O	Pf growth 48h 1.5µM, NS1 function inh 22µM, Pf growth 96h 5.9µM | Flu NS1 inh inactive
NC(=S)NNC(=O)c1cccc(Cl)c1	NS1 function inh 3.2µM | Flu NS1 inh inactive
COC(=O)c1ccc(Nc2cc(C)nc3ccc(C)cc23)cc1	Pf growth 48h inconclusive, Pf growth 96h inconclusive
Cc1ccc(NC(=O)CC2SC(=O)NC2=O)cc1 (configuration not stated)	NS1 function inh 6.3µM | Flu NS1 inh inactive
Cc1c(OC(C)C(=O)NC(Cc2c[nH]c3ccc(O)cc23)C(=O)O)ccc2c1oc(=O)c1ccccc12 (configuration not stated)	Pf growth 96h inconclusive
O=C(CSc1nc2c(cnn2-c2ccccc2)c(=O)[nH]1)NC1CCS(=O)(=O)C1 (configuration not stated)	none
CN(C(=O)COC(=O)CCc1c[nH]c2ccccc12)C(c1ccccc1)c1ccccc1	Pf growth 48h 12µM, NS1 function inh 8.9µM, Pf growth 96h 10µM | Flu NS1 inh inactive
Cc1[nH]n(-c2ncc(-c3ccccc3)s2)c(=O)c1C(c1ccc(Br)cc1)C(C#N)C#N (configuration not stated)	NS1 function inh 4.5µM | Flu NS1 inh inactive
COc1cccc(C(=O)N2CCN=C2SCc2cccnc2)c1OC	NS1 function inh 1.6µM, Pf growth 96h inconclusive (no result: Pf growth 48h) | Flu NS1 inh inactive
COc1cc2[nH]ccc(=O)c2cc1OC	none
COc1ccc(C2Nc3ccccc3C(=O)N2c2ccccc2)cc1COc1ccccn1 (configuration not stated)	Pf growth 48h inconclusive, Pf growth 96h inconclusive
